# Only some compounds are listed: those with a hit (about 19% of all), similar ones and a draw of the others.
# DT40 TDP1 no CPT: qHTS for Inhibitors of human tyrosyl-DNA phosphodiesterase 1 (TDP1): qHTS in cells in absence of CPT; DT40 Tdp1-/- hTDP1 cells, no CPT, ATP luminescence, 48 h; Potency, µM (titrated, usually from 46.2 µM), inactives show at the highest dose activity change, negative = growth inhibition, actives largely listed as inhibitors; 420,000 compounds, 15% hits; further: potency means the concentration at half of the fitted maximal effect; nearly all actives have a fitted effect of over 55% in size
#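 Chicken DT40 Tdp1-/- cells stably complemented with human TDP1 were seeded at 400 cells/well with DMSO in place of 20 nM camptothecin. After compound pinning, cells grew at least 48 hr at 37 °C; viability read by CellTiter-Glo luminescence.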
# HT1080NT lethal: kills 2HG-producing HT-1080-NT fibrosarcoma cells; Potency, µM (series often up to 46.1 µM), without a hit: at the highest dose activity, negative = less viability, most hits filed as cytotoxic; 360,000 compounds, 1.6% hits; HT-1080-NT fibrosarcoma viability, CellTiter-Glo ATP luminescence, 48 h;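 further: NT is the 2HG producing partner of a matched IDH1 knockdown line; potency means the concentration at half of the fitted maximal effect; 0% = DMSO-treated cells and -100% = media-only wells without cells; nearly all actives have a fitted effect of over 55% in size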
#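 HT-1080-NT; 750 cells/well; 5% FBS RPMI; 48 h compound, 37 degrees C; CellTiter-Glo luminescence; curve fitting and curve-class assignment.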
# DT40 TDP1 CPT: growth inhibition of DT40 Tdp1-/-;hTDP1 cells with camptothecin (screen for TDP1 inhibitors); chicken DT40 Tdp1-/-;hTDP1 cells + 20 nM CPT, ATP luminescence, 48 h; Potency, µM (series often up to 46.2 µM), for the others: at the top dose activity change, negative = growth inhibition, hits mostly inhibitors; 420,000 compounds, 12% hits; further: potency means the concentration at half of the fitted maximal effect; nearly all actives have a fitted effect of over 55% in size
#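 Chicken DT40 Tdp1-/- cells stably complemented with human TDP1 were seeded at 400 cells/well in medium containing 20 nM camptothecin, exposed to pin-transferred compounds, and grown at 37 °C for at least 48 hr. Viability was read as ATP luminescence.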
# HT1080 IDH1KD tx: kills HT-1080 cells with IDH1 knockdown; AID 686971; 360,000 compounds, 2% hits; Potency, µM (top dose mostly 46.1 µM), without a hit: at the highest dose activity, negative = toxicity, hits mostly cytotoxic; HT-1080 IDH1 knockdown viability, ATP luminescence, 48 h;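 further: potency means the concentration at half of the fitted maximal effect; 0% = DMSO wells and -100% = cell-free medium wells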
#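 IDH1KD HT-1080 cells, 750/well, RPMI + 5% FBS; compound pinned after 2 h settling; 48 h, 37 °C; CellTiter-Glo luminescence; % activity normalised to DMSO and no-cell wells; curves fitted, classed by r2 and efficacy.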
# IL1B secr inh: inhibitors of inflammasome signaling (IL-1 beta secretion). 360,000 compounds, 4.7% hits. activity change, % at 57.5 µM. THP-1 LPS/ATP IL-1B secretion, AlphaLISA, 16 h; stronger effect = lower value; in the data active means activity change below about -50%; inconclusive means mostly about -30% to -49%
#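 THP-1 cells pretreated 1 hr with compounds (up to 57.5 uM final), then stimulated with LPS (250 ng/mL final) plus ATP (1.25 mM final); secreted IL-1B measured by AlphaLISA after 16 hr, decreased signal indicating inhibition.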
# Starred values were filed as active, the others as inactive; u = inconclusive; x = no result shown. Unless noted, the call rests on the fitted dose curve; in most records, active means well fitted curve in the direction sought with a large enough effect; inconclusive means small, poorly fitted or top-dose-only effect, or another doubt; inactive means no such curve, though single readings can be large; an effect the other way counts as inactive or inconclusive. Unless noted, on the % scale 0 is the no-effect control and ±100 the full control effect.
SMILES,DT40 TDP1 no CPT,HT1080NT lethal,DT40 TDP1 CPT,HT1080 IDH1KD tx,IL1B secr inh
COc1ccc(Br)cc1C=NNS(=O)(=O)c1ccc(C)cc1,7.31µM*,u,u,u,73.2
Cc1ccc(S(=O)(=O)N2CCCCC2)cc1NC(=O)c1cc2ccccc2o1,u,2.6%,u,-0.7%,-4.1
COc1ccc(S(=O)(=O)Nc2ccc3c(c2)C(=O)N([C@H](C)CO)C[C@H](C)[C@@H](CN(C)C(=O)Nc2ccc(F)cc2)OCCCC[C@H](C)O3)cc1,23.1µM*,-17.0%,u,-11.0%,-3.3
CN(C)C(=O)CNC(=O)CN1C(=O)NC2(CCCc3sccc32)C1=O (stereo unspecified),5.9%,15.5%,-3.7%,17.1%,-64.7*
CCN(CC)C(=O)C1=C(C)N(Cc2ccc(C(C)(C)C)cc2)C(=O)C(CC(=O)NCCCCc2ccccc2)C1 (stereo unspecified),u,u,-103.1%,u,u
COc1cccc(NC(=O)c2cc(-c3cccnc3)nc3c(Cl)cccc23)c1,u,-24.2%,u,u,-7.0
CCOC(=O)c1cc(-c2ccccc2)sc1NC(=O)c1cc(OC)c(OC)c(OC)c1,18.4µM*,3.4%,u,3.3%,-4.4
COc1ccc(O)c(C(=O)c2cnn(-c3ccccc3)c2)c1,-9.5%,u,-0.9%,-20.2%,10.2
CNC(=O)NC(=O)COC(=O)CCCSc1nc2ccccc2s1,-25.4%,0.7%,-6.4%,-0.1%,19.0
COc1cccc(N(CC(=O)N2CCC(C)CC2)S(=O)(=O)c2ccc(C)cc2)c1,14.6µM*,x,20.6µM*,x,x
COc1ccc(S(=O)(=O)NCCc2c(C)nn(C)c2Oc2ccccc2)cc1,23.1µM*,-3.0%,u,-2.2%,-1.9
COc1cc(OC)c(C(=O)N(CCc2ccccc2)Cc2ccccc2)cc1OC,u,4.8%,u,-1.9%,-18.7
Cn1c(=Nc2ccccc2)sc2ccccc21,-3.1%,-0.6%,-14.5%,3.8%,14.6
COC(=O)c1ccc(=O)c2nc3/c(=C/O)c(O)cc(=O)c3[nH]c12,u,-0.3%,20.6µM*,-2.9%,-5.8
CCN(C[C@H]1N[C@@](C)(C(=O)OC)[C@H]2C(=O)N(Cc3ccccc3)C(=O)[C@@H]12)C(=O)c1ccc(C)cc1,-3.8%,10.6%,-4.4%,12.4%,10.2
C#Cc1ccc([C@@H]2C=C(C(=O)NCc3ccccc3)O[C@H](OCCCCO)C2)cc1,-16.0%,-25.4%,-12.4%,-1.8%,-12.6
CCN(CC)CCOc1ccc2c(c1)C(=NO)c1cc(OCCN(CC)CC)ccc1-2,18.4µM*,10µM*,18.4µM*,7.08µM*,-104.6*
COc1ccccc1C1NC(c2ccc3c(c2)OCO3)=CC(c2ccccc2O)N1 (stereo unspecified),10µM*,x,11.2µM*,x,x
c1ccc(COc2ccc(-c3cc4nc(NCCOc5ccccc5)ccn4n3)cc2)cc1,u,-25.5%,23.1µM*,-21.2%,50.9
CC(C)c1cc(C(=O)N2CCCC(C(=O)c3ccc4ccccc4c3)C2)on1 (stereo unspecified),25.9µM*,-19.4%,u,-15.1%,-89.2*
COCCN1C[C@@H](CO)O[C@@H](n2cnc3c(NCCO)ncnc32)C1,u,26.0%,-11.5%,11.6%,32.3
CCCCCOc1ccc2oc(=O)c3c(c2c1)CCCN3C(=O)CN1CCCC(C(=O)OCC)C1 (stereo unspecified),u,u,u,23.1µM*,-23.8
CCOC(=O)C1(C(N)=O)OC1(c1ccc(Cl)cc1)c1ccccc1Cl (stereo unspecified),-16.3%,-1.6%,3.4%,0.7%,8.1
CN(c1ccccc1)S(=O)(=O)c1ccc(C(=O)Nc2ncccc2O)cc1,u,-3.2%,u,1.1%,-0.9
COc1ccc(N(C(=O)c2ccccc2C)S(=O)(=O)c2ccc(C)cc2)cc1,u,x,11.6µM*,x,x
SMILES,DT40 TDP1 no CPT,HT1080NT lethal,DT40 TDP1 CPT,HT1080 IDH1KD tx,IL1B secr inh
O=C(CSc1nnc(-c2cccnc2)s1)Nc1ccnc2ccccc12,0.517µM*,-11.8%,1.16µM*,u,-2.8
COc1ccc(C(=O)N2CCC(C(N)=O)CC2)cc1S(=O)(=O)N1CCCC1,4.9%,21.0%,3.1%,5.1%,8.9
COc1cccc(NC(=O)C2CCC(CNS(=O)(=O)c3ccc4c(c3)CCCC(=O)N4)CC2)c1 (stereo unspecified),14.6µM*,x,11.6µM*,x,x
COc1cc(/C=N/NC(=O)c2cc[n+]([O-])cc2)ccc1O,-6.8%,19.1%,-7.9%,18.9%,-4.0
CCN(Cc1ccccc1)CC(O)COC(c1ccc(OC)cc1)c1ccc(OC)cc1 (stereo unspecified),20.6µM*,u,20.6µM*,-21.6%,-6.2
CC(C)OC(=O)NCCOC(=O)Nc1ccc(Cl)cc1,14.6µM*,2.2%,20.6µM*,-0.3%,-7.3
COc1ccc(CNCC(O)(c2ccccc2)c2ccccc2)cc1OC,13µM*,-10.7%,-72.7%,-21.0%,-12.7
Cc1ccc(NC(=O)c2cccc(S(=O)(=O)N3CCN(c4ccccc4)CC3)c2)nc1,20.6µM*,-19.7%,20.6µM*,-23.3%,-28.7
Cc1ccccc1CCNC(=O)Cn1ccc2cc(S(=O)(=O)N3CCCC3)ccc21,u,-7.5%,18.4µM*,-18.7%,4.8
Cc1ccc([N+](=O)[O-])cc1NC(=O)c1ccoc1C,-23.6%,4.5%,u,-0.9%,u
O=C(CCNc1ccc(F)cc1)c1cc2ccccc2o1,16.4µM*,-14.3%,8.2µM*,-1.3%,u
Cc1sc(NC(=O)c2ccco2)c(C(c2cccnc2)N2CCCC2)c1C (stereo unspecified),2.31µM*,u,2.91µM*,u,-29.4
COC(=O)[C@H](CC(C)C)NC(=O)c1cc2c(cn1)[nH]c1ccccc12,u,-3.9%,u,0.4%,-12.5
COC(=O)c1cc2occc2n1CC(=O)Nc1ccc(C(C)C)cc1,-27.7%,x,u,x,x
CC(=O)Nc1cccc(C(=O)N2CCN(S(=O)(=O)c3ccc4ccccc4c3)CC2)c1,5.3%,-10.1%,-19.0%,-13.0%,-25.3
Cc1cccc(C)c1OCC(O)CN1CCc2ccccc2C1 (stereo unspecified),6.51µM*,u,4.61µM*,u,11.9
